Source: the supplement of paper PMC10646978
± gives the standard deviation.

Columns and labels:
Details in all cases: modulator concentration 10 µM
[1] = test system: RAW-Dual (murine macrophage reporter line); test: NF-kB reporter (SEAP) activity fold change vs agonist alone; higher = enhanced NF-kB activity
In short: (§1)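 RAW-Dual murine macrophage reporter cells were plated at 50 000 per well in 384-well plates, pin-transferred compound to 10 μM final, and pre-incubated for 1 hour at 37 °C before a PRR agonist was added and the cells incubated overnight. NF-κB activity was read from supernatant SEAP with QUANTI-Blue at 620 nm absorbance, and IRF activity from Lucia luciferase with QUANTI-Luc by luminescence. Each signal was expressed as fold change by dividing by the mean agonist-only control on the same plate. Two replicate plates were averaged, with errors obtained by propagation.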

[2] = test system: RAW-Dual (murine macrophage reporter line); test: IRF reporter (Lucia luciferase) activity fold change vs agonist alone; higher = enhanced IRF activity
In short: as §1

[3] = test system: RAW-Dual (murine macrophage reporter line); test: viability score (confluency relative to resting cells, overnight) (fraction); higher = more viable, active = viable (0.7 or more)
In short: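 Compound was added at a final 10 μM to RAW-Dual macrophages in 384-well plates and left overnight. Confluency was imaged with IncuCyte, and two masks were generated in IncuCyte software over all imaged wells. Each viability score is confluency relative to resting cells, and a compound met the cutoff only when both masks were above 70% of resting cells.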

[4] = agonist: CpG ODN 1826 0.5 ug/mL

Row | SMILES | NF-kB reporter [1, 4] | NF-kB reporter ([1]; agonist: LPS 0.1 ug/mL) | NF-kB reporter ([1]; agonist: MPLA […]) | IRF reporter ([2]; agonist: 3'3'-cGAMP 10 ug/mL) | IRF reporter ([2]; agonist: LPS 0.1 ug/mL) | IRF reporter ([2]; agonist: MPLA […]) | viability score [3]
1 | O=c1oc2ccccc2c(O)c1Cc1c(O)c2ccccc2oc1=O | 1.06 ± 0.089 | 0.972 ± 0.061 | 1.03 ± 0.051 | 1.06 ± 0.12 | 0.916 ± 0.048 | 0.844 ± 0.07 | 0.997 (active)
2 | COc1ccc(CNC2CCCc3ccccc32)c(OC)c1C (configuration not stated) | 0.166 ± 0.016 | 0.504 ± 0.058 | 1.09 ± 0.1 | 1.24 ± 0.04 | 1.21 ± 0.14 | 1.42 ± 0.29 | 0.192 (inactive)
3 | Ic1cccc(Cn2nnc(-c3ccccc3)n2)c1 | 0.76 ± 0.06 | 0.98 ± 0.048 | 1.38 ± 0.15 | 0.872 ± 0.04 | 1.28 ± 0.12 | 1.51 ± 0.18 | 1.01 (active)
4 | O=C(O)C1C(c2ccccc2)C(C(=O)OCc2ccccc2)C1c1ccccc1 (configuration not stated) | 0.926 ± 0.089 | 1.09 ± 0.062 | 1.05 ± 0.079 | 1.03 ± 0.078 | 1.24 ± 0.087 | 1.03 ± 0.076 | 1.01 (active)
5 | CN1CCN(C2=Nc3cc(Cl)ccc3Nc3ccccc32)CC1 | 0.713 ± 0.058 | 0.941 ± 0.057 | 1.13 ± 0.1 | 0.924 ± 0.064 | 1.47 ± 0.11 | 1.46 ± 0.12 | 0.981 (active)
6 | COC1CCN(c2ccc(C(=O)N3CC(n4cc(COc5ccccc5)nn4)C3)cc2)C1 (configuration not stated) | 1.17 ± 0.099 | 1.13 ± 0.1 | 0.959 ± 0.053 | 0.758 ± 0.043 | 1.12 ± 0.076 | 1.08 ± 0.24 | 0.922 (active)
7 | COc1ccc(C(NC(=O)c2ccccc2F)c2ccc(OC)cc2)cc1 | 1.03 ± 0.17 | 1.08 ± 0.093 | 1.01 ± 0.095 | 1 ± 0.032 | 1.21 ± 0.27 | 1.24 ± 0.16 | 1 (active)
8 | COc1ccc(Br)c(C(=O)N2CCOCC2CO)c1 (configuration not stated) | 0.922 ± 0.049 | 0.963 ± 0.095 | 1.03 ± 0.071 | 0.997 ± 0.098 | 1.36 ± 0.26 | 1.52 ± 0.51 | 0.951 (active)
9 | CCOP(C)(=O)C(c1ccccc1)N(C)S(C)(=O)=O (configuration not stated) | 1.01 ± 0.089 | 1.04 ± 0.058 | 1.03 ± 0.062 | 1.03 ± 0.046 | 1.66 ± 0.19 | 1.22 ± 0.17 | 1.01 (active)
10 | Oc1nc(O)nc(N(c2ccccc2)c2ccccc2)n1 | 1.18 ± 0.095 | 1.02 ± 0.098 | 1.02 ± 0.09 | 1 ± 0.13 | 1.09 ± 0.15 | 1.08 ± 0.29 | 1 (active)
11 | O=C(NC(=S)Nc1cccc([N+](=O)[O-])c1)c1cccc(I)c1 | 0.944 ± 0.1 | 1.08 ± 0.072 | 0.985 ± 0.044 | 0.794 ± 0.1 | 1.09 ± 0.14 | 1.02 ± 0.17 | 1 (active)
12 | Cc1cc(OCC(=O)NNC(=O)COc2ccc(Br)cc2Br)cc(C)c1Cl | 0.961 ± 0.098 | 0.857 ± 0.13 | 0.985 ± 0.036 | 0.895 ± 0.15 | 0.987 ± 0.051 | 0.98 ± 0.086 | 0.945 (active)
13 | CCOC(=O)CN1CCOCCOCCN(CC(=O)OCC)CCOCCOCC1 | 0.937 ± 0.078 | 0.971 ± 0.061 | 0.957 ± 0.067 | 0.974 ± 0.052 | 1.23 ± 0.088 | 1.02 ± 0.1 | 1.01 (active)
14 | Cc1ccc(-n2nc(C(C)(C)C)cc2NC(=O)Nc2ccc(OCCN3CCOCC3)c3ccccc23)cc1 | 0.68 ± 0.13 | 0.658 ± 0.052 | 0.784 ± 0.077 | 1.19 ± 0.058 | 0.741 ± 0.14 | 0.844 ± 0.1 | 1.02 (active)
15 | N#Cc1cc(OC2CCSC2)nc2ccccc12 (configuration not stated) | 1.04 ± 0.067 | 1.05 ± 0.095 | 1.18 ± 0.065 | 0.935 ± 0.071 | 0.959 ± 0.045 | 1.15 ± 0.16 | 1 (active)
16 | O=C1CN(C(=O)c2cc3ccccc3o2)c2ccccc2N1 | 1.1 ± 0.35 | 1.01 ± 0.052 | 1.21 ± 0.1 | 0.992 ± 0.035 | 1.03 ± 0.14 | 1.1 ± 0.14 | 0.998 (active)
17 | O=C(CN(CCc1ccccc1)S(=O)(=O)c1ccc(Cl)cc1)NCc1ccncc1 | 1.03 ± 0.19 | 0.976 ± 0.076 | 0.941 ± 0.12 | 0.954 ± 0.025 | 1.17 ± 0.11 | 1.16 ± 0.26 | 1.01 (active)
18 | O=S(=O)(c1ccc(F)cc1)n1cccc1 | 0.812 ± 0.065 | 0.746 ± 0.047 | 1.09 ± 0.096 | 1.02 ± 0.05 | 1.49 ± 0.087 | 1.72 ± 0.22 | 0.988 (active)
19 | Nc1c2c(nc3ccccc13)CCCC2O (configuration not stated) [Prestw-448] | 0.958 ± 0.059 | 0.88 ± 0.068 | 0.958 ± 0.026 | 1.01 ± 0.042 | 0.964 ± 0.05 | 0.906 ± 0.087 | 0.994 (active)
20 | O=C1C(=Cc2ccncc2)CCC1=Cc1ccncc1 | 1.03 ± 0.082 | 0.928 ± 0.08 | 0.971 ± 0.12 | 0.993 ± 0.045 | 1.21 ± 0.17 | 1.28 ± 0.27 | 1.01 (active)
21 | CC(C)(C)c1ccc(C(=O)Nc2nc3ccc([N+](=O)[O-])cc3s2)cc1 | 1.06 ± 0.085 | 1.05 ± 0.072 | 1 ± 0.035 | 1.04 ± 0.23 | 0.986 ± 0.074 | 1.1 ± 0.11 | 1 (active)
22 | O=C(NCCNC(=O)c1ccccc1Cl)c1ccc(NC(=O)C2CC2)cc1 | 0.924 ± 0.04 | 1.01 ± 0.084 | 1.67 ± 0.56 | 1.02 ± 0.052 | 1.36 ± 0.25 | 1.69 ± 0.5 | 0.98 (active)
23 | Cc1c(NC(=S)NC(=O)c2ccccc2[N+](=O)[O-])cccc1-c1nc2ccccc2s1 | 1.09 ± 0.087 | 1.07 ± 0.073 | 0.933 ± 0.064 | 0.88 ± 0.021 | 1.47 ± 0.2 | 1.07 ± 0.2 | 1.02 (active)
24 | CCCCCCCCc1ccc(CCC(N)(CO)CO)cc1.Cl | 0.687 ± 0.18 | 0.685 ± 0.047 | 1.55 ± 0.2 | 0.172 ± 0.019 | 0.673 ± 0.072 | 0.615 ± 0.15 | 0.513 (inactive)
25 | CC1CC(OC(=O)C(O)c2ccccc2)CC(C)(C)N1C (configuration not stated) [Prestw-794] | 1.07 ± 0.17 | 1.25 ± 0.12 | 1.02 ± 0.08 | 0.97 ± 0.027 | 1.09 ± 0.2 | 1.22 ± 0.15 | 1 (active)
26 | FC(F)(F)c1ccc(/C=C/c2nc(COc3ccc(CCCCn4ccnn4)cc3)co2)cc1 | 1.26 ± 0.17 | 1.71 ± 0.29 | 1.46 ± 0.09 | 0.914 ± 0.028 | 1.67 ± 0.14 | 1.77 ± 0.16 | 0.995 (active)
